PubChem BioAssay
Active and inactive are the calls of the source. How the calls were made is not given here.

Molecular target: Pantothenate synthetase (Mycobacterium tuberculosis (strain ATCC 25618 / H37Rv)) (UniProt P9WIL5)
Test: Recombinant Mtb pantothenate synthetase (PanC) inhibitors, coupled enzyme, confirmatory (AID 375);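 further: 0% = full reaction with vehicle and 100% = no enzyme background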
Settings: coupled enzyme assay; at 10 µM, active compounds read high

Sequence of Pantothenate synthetase (Mycobacterium tuberculosis (strain ATCC 25618 / H37Rv)) (P9WIL5 whole entry, looked up): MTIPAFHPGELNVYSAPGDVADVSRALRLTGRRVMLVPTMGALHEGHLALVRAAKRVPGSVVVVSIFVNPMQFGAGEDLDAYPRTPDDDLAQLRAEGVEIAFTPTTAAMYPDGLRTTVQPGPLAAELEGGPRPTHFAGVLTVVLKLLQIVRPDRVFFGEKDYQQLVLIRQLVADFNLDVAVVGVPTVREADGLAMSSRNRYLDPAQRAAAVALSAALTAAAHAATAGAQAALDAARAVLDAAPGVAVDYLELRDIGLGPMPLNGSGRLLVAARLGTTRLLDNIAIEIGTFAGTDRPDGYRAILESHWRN

Row | SMILES | inhibition
1 | CC1CCCCN1CCNC(=O)c1ccc2c(=O)n(CCc3ccccc3)c(=O)[nH]c2c1 (configuration not stated) | 0% (inactive)
2 | CCCCOc1ccc(C2C3CN(C(=O)OCC)CC=C3C(C#N)=C(N)C2(C#N)C#N)cc1OC (configuration not stated) | 0% (inactive)
3 | O=C(Nc1c(-c2ccccc2)nc2ccccn12)c1ccco1 | 0% (inactive)
4 | COC(=O)C1=C(C)NC(=O)C1(NC(=O)CN1CCCC1=O)C(F)(F)F (configuration not stated) | 5% (inactive)
5 | COC(=O)c1cc2ccsc2n1CC(=O)N(C)c1ccccc1 | 10% (inactive)
6 | CCOC(=O)N(C)c1ccc(C(O)(C(F)(F)F)C(F)(F)F)cc1 | 0% (inactive)
7 | COc1ccc(S(=O)(=O)N2CCN(C3CCCCCCC3)CC2)cc1 | 1% (inactive)
8 | c1ccc(OCCOc2ncnc3sccc23)cc1 | 0% (inactive)
9 | Cc1cnc(C(=O)NCCc2ccc(S(=O)(=O)NC(=O)NC3CCCCC3)cc2)cn1 | 5% (inactive)
10 | CN(CC(O)COCc1cccs1)C1CCCCC1 (configuration not stated) | 1% (inactive)
11 | CCOC(=O)C1CCN(Cc2ccc(F)c(Br)c2)CC1 | 0% (inactive)
12 | CC1=C(C(N)=O)C(c2ccncc2)n2nc(-c3ccccc3Cl)nc2N1 (configuration not stated) | 0% (inactive)
13 | CS(=O)(=O)N(Cc1ccco1)CC(O)Cn1c2ccccc2c2ccccc21 (configuration not stated) | 0% (inactive)
14 | Cc1ccc(-c2nnc(-c3ccc(Br)cc3)o2)o1 | 0% (inactive)
15 | CCCCOC(=O)Cn1c(=O)oc2ccc(C)cc21 | 0% (inactive)
16 | CCSc1nc(C)nc2c1oc1ccccc12 | 0% (inactive)
17 | O=C(O)C1CC=CCC1C(=O)Nc1ccc(S(=O)(=O)N2CCCc3ccccc32)cc1 (configuration not stated) | 0% (inactive)
